Here are results for one sequence from PMC7862700, “An all-to-all approach to the identification of sequence-specific readers for epigenetic DNA modifications on cytosine”.

Assay in all cases: DAPPL (digital affinity profiling via proximity ligation, sequencing); 10 mM Tris-HCl pH 7.5, 50 mM NaCl, 1 mM DTT, 4% glycerol, room temperature, 30 min; GST-TFs on glutathione beads, 16-mer random dsDNA library, 0.1% formaldehyde crosslink after washing; high values mean tight binding
One test addresses T1, FEV (Homo sapiens, UniProt Q99581 1-238).
T1 sequence: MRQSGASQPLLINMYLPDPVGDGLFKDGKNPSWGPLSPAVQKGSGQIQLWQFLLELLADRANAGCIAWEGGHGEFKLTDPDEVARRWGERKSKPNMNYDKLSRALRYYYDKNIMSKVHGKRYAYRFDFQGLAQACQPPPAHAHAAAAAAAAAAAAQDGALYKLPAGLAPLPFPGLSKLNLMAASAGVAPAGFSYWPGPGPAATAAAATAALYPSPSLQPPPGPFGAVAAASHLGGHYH
The settings on record: protein: recombinant; tags: N-terminal GST; dsDNA, one strand shown. Summed up: (§1)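 Binding signal is each hexamer's read frequency for a factor divided by its frequency in the tag-only sample. The factors were GST-fused human transcription factors from yeast, captured on glutathione beads, DNA-barcoded and pooled with that sample. Pools were incubated with 200 nmole of a random double-stranded 16-mer DNA library in Tris/NaCl/DTT/glycerol buffer at room temperature for 30 min, then washed, crosslinked with 0.1% formaldehyde, proximity-ligated with BsaI/T4 ligase (1 h, 37 °C), PCR-amplified and sequenced on an Illumina NextSeq500.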

The next test concerns the target ETV5 (Homo sapiens, UniProt P41161 1-510). Conditions: protein: recombinant; tags: N-terminal GST; dsDNA, one strand shown. Summed up: as §1
A further test deals with HSF1 (Homo sapiens, UniProt Q00613 1-529). The settings on record: protein: recombinant; tags: N-terminal GST; chain copies: 3; dsDNA, one strand shown. Summed up: as §1
Sequence of HSF1 (Q00613 whole entry): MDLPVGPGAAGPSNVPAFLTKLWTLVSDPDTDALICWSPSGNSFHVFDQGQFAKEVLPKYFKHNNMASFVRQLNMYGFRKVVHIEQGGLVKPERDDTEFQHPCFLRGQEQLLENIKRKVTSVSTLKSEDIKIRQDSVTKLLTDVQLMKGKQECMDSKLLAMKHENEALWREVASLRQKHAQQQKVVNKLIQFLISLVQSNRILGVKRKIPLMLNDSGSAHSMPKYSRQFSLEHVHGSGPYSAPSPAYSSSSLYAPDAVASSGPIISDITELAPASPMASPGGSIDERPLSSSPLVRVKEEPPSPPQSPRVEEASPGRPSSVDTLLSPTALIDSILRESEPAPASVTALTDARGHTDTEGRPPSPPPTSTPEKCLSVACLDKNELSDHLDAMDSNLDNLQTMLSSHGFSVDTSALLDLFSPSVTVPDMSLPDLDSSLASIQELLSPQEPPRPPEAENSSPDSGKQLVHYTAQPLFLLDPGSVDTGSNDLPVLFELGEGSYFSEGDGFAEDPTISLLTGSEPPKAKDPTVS
In the next test the target is T2, SPIC (Homo sapiens, UniProt Q8N5J4 1-248).
T2 sequence: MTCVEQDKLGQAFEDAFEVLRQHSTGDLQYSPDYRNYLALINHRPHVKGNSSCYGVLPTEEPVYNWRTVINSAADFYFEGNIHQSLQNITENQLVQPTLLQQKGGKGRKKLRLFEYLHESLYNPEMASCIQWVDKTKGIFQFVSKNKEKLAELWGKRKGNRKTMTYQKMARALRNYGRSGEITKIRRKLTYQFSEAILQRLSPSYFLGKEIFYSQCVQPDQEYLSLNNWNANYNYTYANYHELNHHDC
The settings on record: protein: recombinant; tags: N-terminal GST; dsDNA, one strand shown. Summed up: as §1

In a further test the target is ELF4 (Homo sapiens, UniProt Q99607 1-663). The settings on record: protein: recombinant; tags: N-terminal GST; dsDNA, one strand shown. Summed up:
as §1

The next test deals with T3, ELK4 (Homo sapiens, UniProt P28324-2 1-405).
T3 sequence: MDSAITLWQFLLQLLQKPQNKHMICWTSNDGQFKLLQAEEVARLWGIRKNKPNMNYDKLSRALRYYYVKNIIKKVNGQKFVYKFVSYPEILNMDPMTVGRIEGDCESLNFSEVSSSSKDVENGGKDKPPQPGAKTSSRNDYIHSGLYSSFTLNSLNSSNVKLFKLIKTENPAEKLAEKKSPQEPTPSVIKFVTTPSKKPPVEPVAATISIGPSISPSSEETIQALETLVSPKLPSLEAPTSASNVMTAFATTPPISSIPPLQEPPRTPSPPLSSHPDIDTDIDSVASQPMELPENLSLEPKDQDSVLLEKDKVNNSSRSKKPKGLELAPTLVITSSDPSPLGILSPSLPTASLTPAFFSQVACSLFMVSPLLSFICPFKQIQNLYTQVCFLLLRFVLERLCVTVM
The settings on record: protein: recombinant; tags: N-terminal GST; dsDNA, one strand shown. Summed up:
as §1

The target in a further test is T4, ETV2 (Homo sapiens, UniProt O00321 1-342).
T4 sequence: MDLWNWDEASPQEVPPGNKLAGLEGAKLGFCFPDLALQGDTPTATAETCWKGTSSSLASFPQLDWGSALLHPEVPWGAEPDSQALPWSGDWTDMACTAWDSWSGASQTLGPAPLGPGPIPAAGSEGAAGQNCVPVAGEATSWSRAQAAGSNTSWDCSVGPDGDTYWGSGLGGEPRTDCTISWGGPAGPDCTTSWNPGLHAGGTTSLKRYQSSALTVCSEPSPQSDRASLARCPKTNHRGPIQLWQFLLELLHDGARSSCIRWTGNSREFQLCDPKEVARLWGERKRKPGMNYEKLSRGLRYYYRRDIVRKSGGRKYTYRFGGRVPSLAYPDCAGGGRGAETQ
Conditions: protein: recombinant; tags: N-terminal GST; dsDNA, one strand shown. Summed up:
as §1

A further test concerns the target T5, ELF3 (Homo sapiens, UniProt P78545 1-371).
T5 sequence: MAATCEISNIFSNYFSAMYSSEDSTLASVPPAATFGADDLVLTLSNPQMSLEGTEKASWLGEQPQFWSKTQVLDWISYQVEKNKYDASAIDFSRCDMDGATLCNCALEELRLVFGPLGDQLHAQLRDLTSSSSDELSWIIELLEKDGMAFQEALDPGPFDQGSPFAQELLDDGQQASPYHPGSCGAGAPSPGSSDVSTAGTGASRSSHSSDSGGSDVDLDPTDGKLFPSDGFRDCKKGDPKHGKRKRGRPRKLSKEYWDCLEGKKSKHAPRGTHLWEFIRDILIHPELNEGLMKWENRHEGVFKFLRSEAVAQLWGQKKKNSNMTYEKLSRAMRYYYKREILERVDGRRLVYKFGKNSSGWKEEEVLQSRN
The settings on record: protein: recombinant; tags: N-terminal GST; dsDNA, one strand shown. Summed up: as §1

Another test addresses CRX (Homo sapiens, UniProt O43186 1-299). The settings on record: protein: recombinant; tags: N-terminal GST; dsDNA, one strand shown. Summed up: as §1
In the next test the target is ETV1 (Homo sapiens, UniProt P50549 1-477). Conditions: protein: recombinant; tags: N-terminal GST; dsDNA, one strand shown. Summed up: as §1
Sequence of ETV1 (P50549 whole entry): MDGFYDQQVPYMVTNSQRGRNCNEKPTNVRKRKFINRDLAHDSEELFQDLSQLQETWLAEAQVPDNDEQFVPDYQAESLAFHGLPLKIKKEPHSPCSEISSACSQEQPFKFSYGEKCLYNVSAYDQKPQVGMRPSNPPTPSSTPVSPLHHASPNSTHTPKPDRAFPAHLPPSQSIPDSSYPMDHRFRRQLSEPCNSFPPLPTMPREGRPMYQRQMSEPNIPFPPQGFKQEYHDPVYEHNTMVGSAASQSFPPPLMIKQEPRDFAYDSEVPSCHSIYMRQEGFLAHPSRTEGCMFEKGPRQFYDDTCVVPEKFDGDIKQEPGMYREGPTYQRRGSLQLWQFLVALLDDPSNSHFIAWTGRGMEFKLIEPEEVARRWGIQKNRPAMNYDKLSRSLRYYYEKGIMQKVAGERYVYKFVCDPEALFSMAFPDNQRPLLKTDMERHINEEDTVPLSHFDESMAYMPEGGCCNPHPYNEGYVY
The next test deals with T6, ERF (Homo sapiens, UniProt P50548 1-548).
T6 sequence: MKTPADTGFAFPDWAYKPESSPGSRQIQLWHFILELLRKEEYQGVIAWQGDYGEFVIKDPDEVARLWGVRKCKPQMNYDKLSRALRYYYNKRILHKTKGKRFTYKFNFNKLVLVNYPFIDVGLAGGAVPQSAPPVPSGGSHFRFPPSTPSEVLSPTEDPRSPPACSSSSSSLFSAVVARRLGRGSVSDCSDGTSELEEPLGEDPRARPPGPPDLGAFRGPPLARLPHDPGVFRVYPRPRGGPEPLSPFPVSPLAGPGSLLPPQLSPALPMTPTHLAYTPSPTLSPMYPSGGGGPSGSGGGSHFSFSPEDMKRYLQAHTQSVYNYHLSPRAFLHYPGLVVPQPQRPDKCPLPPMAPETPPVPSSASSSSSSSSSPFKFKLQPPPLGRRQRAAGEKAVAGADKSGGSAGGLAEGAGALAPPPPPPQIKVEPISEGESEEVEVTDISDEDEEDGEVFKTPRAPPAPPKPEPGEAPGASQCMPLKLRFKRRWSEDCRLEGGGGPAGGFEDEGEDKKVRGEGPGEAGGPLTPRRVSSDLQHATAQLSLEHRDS
Conditions: protein: recombinant; tags: N-terminal GST; dsDNA, one strand shown. Summed up:
as §1

The next test has as its target T7, ETV3L (Homo sapiens, UniProt Q6ZN32 1-361).
T7 sequence: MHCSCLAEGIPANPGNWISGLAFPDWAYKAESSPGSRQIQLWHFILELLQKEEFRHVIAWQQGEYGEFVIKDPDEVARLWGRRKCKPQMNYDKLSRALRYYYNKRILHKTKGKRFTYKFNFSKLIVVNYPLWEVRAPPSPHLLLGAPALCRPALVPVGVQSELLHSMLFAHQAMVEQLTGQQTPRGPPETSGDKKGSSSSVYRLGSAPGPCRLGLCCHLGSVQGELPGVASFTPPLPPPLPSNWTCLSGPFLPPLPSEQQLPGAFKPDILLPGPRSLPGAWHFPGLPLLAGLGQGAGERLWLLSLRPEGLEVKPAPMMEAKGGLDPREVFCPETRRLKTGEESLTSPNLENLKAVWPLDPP
Conditions: protein: recombinant; tags: N-terminal GST; dsDNA, one strand shown. Summed up: as §1

A further test concerns the target T8, ETS2 (Homo sapiens, UniProt P15036 1-469).
T8 sequence: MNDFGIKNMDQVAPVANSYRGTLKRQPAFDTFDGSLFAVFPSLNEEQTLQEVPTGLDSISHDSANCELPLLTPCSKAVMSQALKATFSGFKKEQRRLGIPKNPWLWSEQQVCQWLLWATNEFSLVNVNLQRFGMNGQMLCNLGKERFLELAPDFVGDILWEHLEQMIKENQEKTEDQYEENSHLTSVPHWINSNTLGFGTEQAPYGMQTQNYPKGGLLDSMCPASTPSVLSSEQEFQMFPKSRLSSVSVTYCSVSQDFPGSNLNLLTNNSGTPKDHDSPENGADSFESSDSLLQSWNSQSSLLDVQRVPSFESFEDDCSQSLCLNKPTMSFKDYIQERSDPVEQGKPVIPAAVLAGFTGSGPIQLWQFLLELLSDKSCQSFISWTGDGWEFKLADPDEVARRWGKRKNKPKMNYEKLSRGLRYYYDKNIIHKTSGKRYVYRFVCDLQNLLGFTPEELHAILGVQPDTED
Conditions: protein: recombinant; tags: N-terminal GST; dsDNA, one strand shown. Summed up: as §1

For a further test, the target named is T9, SPDEF (Homo sapiens, UniProt O95238 1-335).
T9 sequence: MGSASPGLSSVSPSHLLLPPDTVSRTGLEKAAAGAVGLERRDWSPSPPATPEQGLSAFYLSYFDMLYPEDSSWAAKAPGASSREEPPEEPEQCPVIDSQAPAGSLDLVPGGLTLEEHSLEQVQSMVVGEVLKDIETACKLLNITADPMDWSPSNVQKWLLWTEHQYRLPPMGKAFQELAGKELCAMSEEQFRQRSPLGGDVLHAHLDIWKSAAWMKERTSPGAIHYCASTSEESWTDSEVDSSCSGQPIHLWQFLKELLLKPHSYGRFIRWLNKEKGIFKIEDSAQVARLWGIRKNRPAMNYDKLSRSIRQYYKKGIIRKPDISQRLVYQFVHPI
The settings on record: protein: recombinant; tags: N-terminal GST; dsDNA, one strand shown. Summed up:
as §1

The target of the next test is T10, ETV7 (Homo sapiens, UniProt Q9Y603 1-341).
T10 sequence: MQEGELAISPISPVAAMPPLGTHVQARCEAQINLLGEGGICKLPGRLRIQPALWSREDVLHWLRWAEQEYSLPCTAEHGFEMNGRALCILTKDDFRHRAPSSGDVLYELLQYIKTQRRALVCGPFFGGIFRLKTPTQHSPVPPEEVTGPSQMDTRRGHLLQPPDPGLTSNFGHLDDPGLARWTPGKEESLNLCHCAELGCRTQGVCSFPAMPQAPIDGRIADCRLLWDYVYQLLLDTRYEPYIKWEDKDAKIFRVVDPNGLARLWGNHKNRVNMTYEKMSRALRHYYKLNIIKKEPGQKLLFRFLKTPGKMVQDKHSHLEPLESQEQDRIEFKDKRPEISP
Conditions: protein: recombinant; tags: N-terminal GST; dsDNA, one strand shown. Summed up:
as §1

The target of a further test is T11, ELF5 (Homo sapiens, UniProt Q9UKW6-2 1-255).
T11 sequence: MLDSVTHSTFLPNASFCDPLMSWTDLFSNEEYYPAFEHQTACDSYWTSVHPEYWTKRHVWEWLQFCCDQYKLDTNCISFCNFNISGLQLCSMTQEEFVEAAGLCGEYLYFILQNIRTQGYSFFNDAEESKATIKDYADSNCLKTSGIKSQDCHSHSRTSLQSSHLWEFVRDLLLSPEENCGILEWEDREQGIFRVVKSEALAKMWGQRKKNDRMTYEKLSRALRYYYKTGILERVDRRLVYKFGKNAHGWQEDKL
Conditions: protein: recombinant; tags: N-terminal GST; dsDNA, one strand shown. Summed up:
as §1

The target in the next test is T12, ETV3 (Homo sapiens, UniProt P41162-2 1-143).
T12 sequence: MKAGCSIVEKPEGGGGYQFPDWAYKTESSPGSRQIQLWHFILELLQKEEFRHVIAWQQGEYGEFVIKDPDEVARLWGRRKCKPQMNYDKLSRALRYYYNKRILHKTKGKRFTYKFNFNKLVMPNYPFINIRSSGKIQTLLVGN
The settings on record: protein: recombinant; tags: N-terminal GST; dsDNA, one strand shown. Summed up: as §1

A further test has as its target ETV6 (Homo sapiens, UniProt P41212 1-452). The settings on record: protein: recombinant; tags: N-terminal GST; dsDNA, one strand shown. Summed up:
as §1

Sequence of ELF4 (Q99607 whole entry): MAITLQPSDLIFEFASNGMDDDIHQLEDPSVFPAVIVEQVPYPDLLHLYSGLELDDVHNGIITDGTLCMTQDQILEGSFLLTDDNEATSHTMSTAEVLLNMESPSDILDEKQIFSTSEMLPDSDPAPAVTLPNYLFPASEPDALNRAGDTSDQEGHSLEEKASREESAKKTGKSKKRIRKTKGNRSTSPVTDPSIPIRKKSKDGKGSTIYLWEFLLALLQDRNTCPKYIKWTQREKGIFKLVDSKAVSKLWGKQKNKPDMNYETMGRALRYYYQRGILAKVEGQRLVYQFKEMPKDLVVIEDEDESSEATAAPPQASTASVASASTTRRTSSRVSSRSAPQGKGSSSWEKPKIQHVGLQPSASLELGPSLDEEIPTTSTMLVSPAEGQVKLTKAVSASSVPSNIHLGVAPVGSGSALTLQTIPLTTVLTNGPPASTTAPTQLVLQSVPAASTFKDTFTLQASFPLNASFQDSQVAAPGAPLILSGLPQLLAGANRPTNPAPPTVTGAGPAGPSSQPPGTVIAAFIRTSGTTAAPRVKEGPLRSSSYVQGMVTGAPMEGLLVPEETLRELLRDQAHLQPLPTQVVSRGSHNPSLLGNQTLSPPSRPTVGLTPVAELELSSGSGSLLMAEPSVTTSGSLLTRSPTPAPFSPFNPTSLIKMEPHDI
Sequence of CRX (O43186 whole entry): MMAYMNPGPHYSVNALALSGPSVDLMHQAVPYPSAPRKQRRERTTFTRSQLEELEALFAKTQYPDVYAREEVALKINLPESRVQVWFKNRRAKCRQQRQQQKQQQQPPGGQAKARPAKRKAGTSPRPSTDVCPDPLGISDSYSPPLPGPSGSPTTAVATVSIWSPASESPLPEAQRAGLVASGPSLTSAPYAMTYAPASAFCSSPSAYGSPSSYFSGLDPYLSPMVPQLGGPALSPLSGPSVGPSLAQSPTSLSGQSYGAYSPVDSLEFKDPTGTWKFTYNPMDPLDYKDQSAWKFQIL
Sequence of ETV5 (P41161 whole entry): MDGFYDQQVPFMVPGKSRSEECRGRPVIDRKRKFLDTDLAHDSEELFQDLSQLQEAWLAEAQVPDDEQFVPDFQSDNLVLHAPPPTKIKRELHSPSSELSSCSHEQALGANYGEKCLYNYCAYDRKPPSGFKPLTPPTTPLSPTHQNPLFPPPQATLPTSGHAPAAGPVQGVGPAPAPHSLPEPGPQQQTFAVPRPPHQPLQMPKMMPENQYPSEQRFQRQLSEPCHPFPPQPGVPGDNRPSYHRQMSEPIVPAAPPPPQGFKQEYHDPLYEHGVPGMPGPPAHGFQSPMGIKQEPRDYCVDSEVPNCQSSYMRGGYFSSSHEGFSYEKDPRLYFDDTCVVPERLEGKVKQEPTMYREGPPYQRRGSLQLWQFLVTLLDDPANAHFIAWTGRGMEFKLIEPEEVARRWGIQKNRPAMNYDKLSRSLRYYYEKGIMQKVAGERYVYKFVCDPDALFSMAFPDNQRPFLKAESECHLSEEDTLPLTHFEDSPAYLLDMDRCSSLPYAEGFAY
Sequence of ETV6 (P41212 whole entry): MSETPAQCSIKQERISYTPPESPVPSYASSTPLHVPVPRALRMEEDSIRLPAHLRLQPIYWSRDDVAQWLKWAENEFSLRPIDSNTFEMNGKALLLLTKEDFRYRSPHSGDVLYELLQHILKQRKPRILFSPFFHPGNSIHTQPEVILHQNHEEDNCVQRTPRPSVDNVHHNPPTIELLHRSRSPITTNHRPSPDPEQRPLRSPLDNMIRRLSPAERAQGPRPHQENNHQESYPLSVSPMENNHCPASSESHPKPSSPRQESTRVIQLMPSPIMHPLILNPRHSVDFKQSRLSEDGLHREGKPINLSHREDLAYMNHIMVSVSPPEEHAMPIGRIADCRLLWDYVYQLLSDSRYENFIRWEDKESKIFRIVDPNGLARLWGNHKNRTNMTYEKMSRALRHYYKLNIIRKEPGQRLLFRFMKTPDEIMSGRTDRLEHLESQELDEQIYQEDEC

For the sequence GCTTCC, the binding signal was 4.3 fold enrichment (6-mer frequency, TF over GST control) with FEV; 3.97 fold enrichment (6-mer frequency, TF over GST control) with ETV5; 1.47 fold enrichment (6-mer frequency, TF over GST control) with HSF1; 3.3 fold enrichment (6-mer frequency, TF over GST control) with SPIC; 3.18 fold enrichment (6-mer frequency, TF over GST control) with ELF4; 2.98 fold enrichment (6-mer frequency, TF over GST control) with ELK4. In addition, the binding signal with ETV2 was 3.44 fold enrichment (6-mer frequency, TF over GST control); with ELF3, 3.14 fold enrichment (6-mer frequency, TF over GST control); with CRX, 1.19 fold enrichment (6-mer frequency, TF over GST control); in the test with ETV1, 3.62 fold enrichment (6-mer frequency, TF over GST control); with ERF, 3.06 fold enrichment (6-mer frequency, TF over GST control); with ETV3L, 3.36 fold enrichment (6-mer frequency, TF over GST control). For the same sequence, the binding signal with ETS2 is 3.56 fold enrichment (6-mer frequency, TF over GST control); in the test with SPDEF, 3.67 fold enrichment (6-mer frequency, TF over GST control); with ETV7, 3.14 fold enrichment (6-mer frequency, TF over GST control); with ELF5 it was 4.78 fold enrichment (6-mer frequency, TF over GST control); in the test with ETV3 it was 3.8 fold enrichment (6-mer frequency, TF over GST control); with ETV6, 4.28 fold enrichment (6-mer frequency, TF over GST control).
